DAX1 inh-1 – inhibitors of human orphan nuclear receptor DAX1 (NR0B1). inhibition, % at 6.75 µM. AID 504766. actives 0.99% (n = 340,000). HEK293 Gal4-DAX1 luciferase reporter, luminescence;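 active = inhibition above the mean over all tested compounds plus 3 SD, cut at about 4.2% in these data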;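 also: 0% = DAX1-transfected cells with DMSO and 100% = empty-vector control cells with DMSO; inhibition shows as a rise in luminescence from relieved DAX1 repression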
Target sequence (P51843 207-470 limits assumed): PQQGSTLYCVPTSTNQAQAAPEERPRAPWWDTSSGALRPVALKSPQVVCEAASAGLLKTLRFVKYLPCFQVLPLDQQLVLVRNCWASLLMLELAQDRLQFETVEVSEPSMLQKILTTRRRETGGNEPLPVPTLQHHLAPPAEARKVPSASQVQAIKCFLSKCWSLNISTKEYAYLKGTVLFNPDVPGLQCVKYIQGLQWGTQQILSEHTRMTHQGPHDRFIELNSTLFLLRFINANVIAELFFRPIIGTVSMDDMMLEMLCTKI
hgDAF12 agonist – activates the H. glycines DAF-12 receptor ligand-binding domain. HEK293 GAL4-hgDAF12 UAS-luciferase reporter, agonist luminescence; normalized to butyrate control. activation, % at 6.8 µM. actives 1.8% (n = 370,000);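 active = activation above a cutoff set at the mean of all screened compounds plus 3 SD, cut at about 10% in these data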;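 also: 0% = DMSO wells and 100% = sodium butyrate wells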
GAA850 FXN act – increases GAA850 frataxin promoter reporter activity; HEK293 lucGAA850 FXN promoter luciferase reporter, 24 h; percent of 10 µM SAHA response; activation, % at 6 µM; AID 540364; actives 0.56% (n = 360,000);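 active = activation above the average of all compounds screened plus 3 SD, cutoff fixed separately per campaign, cut at about 7.5% in these data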;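 also: 0% = DMSO wells and 100% = 10 µM SAHA wells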
DAX1 inh-2 – inhibitors of DAX1 repression of SF-1 activated StAR promoter; HEK293T StAR-luciferase reporter, SF-1/DAX-1 repression relief; inhibition, % at 6.8 µM; actives 1.1% (n = 370,000);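 active = inhibition above the mean over all tested compounds plus 3 SD, cut at about 3.6% in these data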;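 also: 0% = DAX-1 cells with DMSO and 100% = cells lacking DAX-1 with DMSO; higher inhibition means more luminescence from relief of DAX-1 repression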
hcDAF-12 act – activates DAF-12 receptor from parasite H. contortus | HEK293 hcDAF-12 lit1-tk-luc reporter, luminescence; 0% DMSO, 100% Δ7-dafachronic acid | activation, % at 6.8 µM | actives 1.4% (n = 370,000);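 active = activation above the mean of all tested compounds plus 3 SD, cut at about 5.5% in these data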;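 also: 100% = response to 3 µM Δ7-dafachronic acid high control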
ssDAF12 agonist – activators of S. stercoralis DAF-12 nuclear receptor. HEK293 ssDAF-12/GRIP1 lit1-tk-luc reporter, luminescence; % of 3 µM dafachronic acid response. activation, % at 6.8 µM. AID 652126. actives 1% (n = 370,000);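 active = activation above the mean over all tested compounds plus 3 SD, cut at about 0.9% in these data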;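 also: 0% = DMSO-only wells and 100% = 3 µM delta7-dafachronic acid wells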
LXR ag – LXR-beta agonism as hcDAF-12 counter-screen. shares compounds with hcDAF-12 act. HEK293 Gal4-LXR tk-luc reporter, luminescence, 24 h; normalized: DMSO 0%, positive control 100%. activation, % at 6.8 µM. 3,400 tested, under 10 active;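 active = mean percent activation of the reporter above a cutoff set as the average over tested compounds plus their standard deviation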
Target sequence (P55055 whole entry, looked up, the tested form may be a part): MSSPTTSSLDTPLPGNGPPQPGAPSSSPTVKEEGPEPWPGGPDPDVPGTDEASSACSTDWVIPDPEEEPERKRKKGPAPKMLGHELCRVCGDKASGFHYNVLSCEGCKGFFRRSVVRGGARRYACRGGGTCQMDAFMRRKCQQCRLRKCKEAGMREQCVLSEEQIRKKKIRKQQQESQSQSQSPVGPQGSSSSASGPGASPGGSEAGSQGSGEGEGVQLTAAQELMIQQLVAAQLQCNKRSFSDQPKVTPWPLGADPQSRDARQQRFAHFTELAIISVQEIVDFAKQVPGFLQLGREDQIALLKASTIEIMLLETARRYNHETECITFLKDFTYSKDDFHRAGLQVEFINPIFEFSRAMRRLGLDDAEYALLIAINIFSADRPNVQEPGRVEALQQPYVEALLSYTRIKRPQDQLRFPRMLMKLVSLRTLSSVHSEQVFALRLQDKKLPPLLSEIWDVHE
hcDAF12 ag – hcDAF-12 agonism, confirmation assay; activation, % at 6.8 µM; HEK293 hcDAF-12 lit1-tk-luc reporter, luminescence; % of Δ7-dafachronic acid response; actives 61% (n = 3,400); shares compounds with hcDAF-12 act;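 active = mean activation across triplicate tests above the threshold derived from the earlier primary screen, cut at about 5.5% in these data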;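 also: 0% = DMSO only wells and 100% = 3 µM Δ7-dafachronic acid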
* = called active by the depositor; · = no result shown. This is a sample that favours compounds with a hit; in the whole collection about 4.5% have one here.

SMILES | DAX1 inh-1 | hgDAF12 agonist | GAA850 FXN act | DAX1 inh-2 | hcDAF-12 act | ssDAF12 agonist | LXR ag | hcDAF12 ag
Cc1ccc(N/N=C2\CS(=O)(=O)N(C)c3ccsc32)cc1 | 10.7* | 8.1 | 4.9 | 0.9 | 10.1* | 1.2* | 0.5 | 8.7*
COc1ccc(NC(=O)NCCCN2CCN(c3ccc(F)cc3)CC2)cc1OC | · | -0.5 | · | 0.6 | -1.2 | -1.2 | · | ·
CCCC1CCC2(CCCN2CCOC(=O)Nc2ccc(Br)cc2)CC1 (configuration not stated) | · | 2.0 | · | · | 1.9 | -1.4 | · | ·
O=C(NC(=S)N1CCCc2ccccc21)c1ccccc1 | 1.1 | 7.6 | 4.9 | 0.5 | 8.3* | 0.8 | 0.3 | 9.2*
CCCCNC(=O)OC1CCC12CCC(c1ccccc1)CC2 (configuration not stated) | · | 5.9 | · | -1.6 | 0.1 | -1.6 | · | ·
O=C(Nc1ccccc1N1CCCCC1)c1ncoc1-c1cccc(F)c1 | 1.4 | 1.1 | 2.4 | 0.6 | 7.0* | -0.9 | -0.3 | 2.3
O=C(CCCCCN1C(=O)C2C3C=CC(C3)C2C1=O)Nc1ccc2ncccc2c1 (configuration not stated) | · | -0.2 | · | -2.9 | 0.9 | -1.0 | · | ·
Clc1ccc2nc(-c3ccc4c(c3)OCO4)cn2c1 | -1.4 | 5.1 | -5.2 | 3.7* | 7.5* | -1.0 | 1.2 | 7.1*
COc1ccc(-c2cc(C(=O)NN=C/C(C)=C/c3ccccc3)[nH]n2)cc1 | · | -1.7 | · | -2.3 | -0.7 | -1.6 | · | ·
COc1cc(C=Nn2c(-c3ccccc3F)n[nH]c2=S)ccc1OCc1ccccc1 | · | 3.3 | · | -0.6 | -3.1 | -1.5 | · | ·
Cc1cc(C)n2c(SCc3cccs3)nnc2n1 | 0.1 | -0.9 | -0.2 | 0.6 | -0.7 | -1.3 | · | ·
O=C(NCc1ccccc1)OC1CC2CC1[C@H]1CCCCN1C2 (some centres not stated) | · | 2.5 | · | 0.0 | -1.8 | -1.3 | · | ·
COc1ccc(CNC(=O)c2cccc3c2C(=O)N(CC2CCCO2)C3)cc1 (configuration not stated) | -0.8 | -2.7 | 0.9 | 0.1 | 1.4 | -1.3 | · | ·
O=C(Nc1ccccn1)c1ccc2ccccc2c1O | 3.8 | 9.6 | 3.6 | 1.8 | 8.4* | 1.5* | 0.8 | 8.7*
N/C(=N\OC(=O)c1ccccc1Cl)c1ccc(Cl)cc1 | 1.9 | 9.1 | 6.7 | 1.6 | 9.1* | 1.5* | 1.4 | 14.7*
CCOc1ccc(CCNC(=O)c2ccc(Oc3ccccc3)cc2)cc1OCC | · | -2.3 | · | · | -3.4 | -2.0 | · | ·
Fc1cccc(Cn2ccc3ccc(-c4ccc5ccn(Cc6cccc(F)c6)c5c4)cc32)c1 | · | 1.7 | · | -0.3 | -2.5 | 0.1 | · | ·
CC(=O)N[C@@H]1C[C@@H]2O[C@H](CO)CC[C@@H]2O[C@@H]1CCc1ccc(-c2ccc(F)cc2)cc1 | · | -2.8 | · | 0.2 | -3.4 | -0.5 | · | ·
CC(=O)N1C(=O)/C(=C2\SC(=S)N(c3c(C)n(C)n(-c4ccccc4)c3=O)C2=O)c2ccccc21 | 0.8 | 1.5 | 2.3 | -0.3 | 9.3* | 1.2* | -0.1 | 0.4
Cc1ccc(N=C2NC(=O)/C(=C/C=C/c3ccco3)S2)cc1 | 0.8 | 1.7 | 2.2 | 0.3 | 7.9* | -0.1 | 0.2 | 5.6
CC1CCCCN1S(=O)(=O)c1ccc(C(=O)Nc2ccccc2-c2nc3ccccc3s2)cc1 (configuration not stated) | 0.3 | 1.4 | 0.3 | 0.2 | 11.0* | 0.3 | 0.0 | 3.9
COC(=O)[C@]12C[C@H](CC(=O)NCc3cccs3)C(=O)N(Cc3ccc4c(c3)OCO4)C1=C[C@H](C(C)(C)C)O[C@@H]2C | · | -1.7 | · | -0.7 | -0.9 | 0.4 | · | ·
NNC(=O)c1csc(COc2cc(Cl)cc(Cl)c2)n1 | · | 0.0 | 1.2 | -0.9 | 1.2 | -0.4 | · | ·
O=C(Nc1ccc(Cl)c(Cl)c1)C1CCCN(c2nnc(-n3cccc3)s2)C1 (configuration not stated) | · | -2.9 | · | 0.2 | -2.1 | -1.4 | · | ·
O=C(Nc1nccc(-c2cccs2)n1)c1cccs1 | 2.6 | 6.6 | 1.5 | 0.3 | 7.1* | 0.5 | 0.3 | 6.8*
SMILES | DAX1 inh-1 | hgDAF12 agonist | GAA850 FXN act | DAX1 inh-2 | hcDAF-12 act | ssDAF12 agonist | LXR ag | hcDAF12 ag
COC(=O)[C@]12C[C@H](CC(=O)N3CCOCC3)C(=O)N(Cc3ccco3)C1=C[C@H](C(C)(C)C)O[C@@H]2C | · | -0.4 | · | 2.7 | 1.9 | -0.5 | · | ·
CC1(C)Oc2ccc(NC(=O)C3COc4ccccc4O3)cc2O1 (configuration not stated) | -0.4 | 12.5* | 1.8 | 4.4* | 8.9* | 1.9* | 1.1 | 7.6*
CC(=O)c1cc(O)c2ccccc2c1O | 2.2 | 1.9 | -0.6 | 0.1 | 10.4* | 0.4 | 0.1 | 3.5
C[C@@H]1Cc2cc(O)cc(O)c2C(=O)O1 | · | 2.2 | · | 0.2 | -0.5 | -0.4 | · | ·
C/C(=N\NC(=O)c1ccncc1)c1cccs1 | 2.1 | 4.3 | 1.9 | 1.3 | -0.7 | -1.2 | · | ·
O=C(NC(=S)N1CCCc2ccccc21)c1ccc(Cl)cc1 | 2.1 | 3.8 | 0.1 | 0.9 | 7.9* | 0.3 | 0.2 | 9.2*
Cc1c(CC(=O)N[C@H](C(=O)O)C(C)C)c(=O)oc2cc3c(cc12)CCC(C)(C)O3 | 0.1 | 7.5 | 3.9 | 1.6 | 6.9* | -0.2 | 0.9 | 6.6*
CN(/N=C/c1c[nH]c2ccccc12)c1cnn(-c2ccc(F)c(Cl)c2)c(=O)c1Cl | -0.9 | 2.5 | 0.0 | 0.9 | 7.2* | 0.5 | -0.4 | 1.4
Cc1ccc(NC(=O)C2COc3ccccc3O2)nc1 (configuration not stated) | 1.8 | 12.3* | 1.3 | 2.7 | 9.5* | 0.9 | 1.0 | 9.4*
Cc1ccccc1NC(=O)N(C)[C@H]1C[C@H]2c3[nH]c4c(-c5ccccc5)cccc4c3CCN2C[C@H]1[C@H](C)O | · | 0.3 | · | -1.4 | -2.5 | -2.1 | · | ·
CN1C(=O)C[C@@](C#N)(C(=O)NCCc2ccccc2)[C@H]1c1ccccc1 | · | 4.6 | · | 0.9 | 2.2 | -1.2 | · | ·

High-throughput results from PubChem BioAssay.
